# Measurements published in PubChem BioAssay AID2314 (National Center for Advancing Translational Sciences (NCATS), 2010).
# Several values for one entry are separate records, joined by “and”; a condition that tells them apart may be missing. Identical values can stand only once. In all, about 300,000 compounds went through this assay and about 37,000 (12%) were called active. Rule as the data show it: active = max response mostly above about 13% (no sharp cut-off); inactive = mostly below about 14%. Shown is part of a subset that was picked to be rich in actives.
# Test: Cycloheximide Counterscreen for Small Molecule Inhibitors of Shiga Toxin; also: read at 38.3 µM for the half of the compounds with a filed dose; 0% is about no effect
# Conditions: cell reporter, cycloheximide protein synthesis inhibition counterscreen; stronger effect = higher value
row,SMILES,max response
1,CS(=O)(=O)N(Cc1ccccc1Cl)c1ccc(C(=O)NCc2cccnc2)cc1,-1.15% (inactive)
2,CC(=O)Oc1ccc(C)cc1N1C(=O)c2ccc(C(=O)O)cc2C1=O,6.31% (inactive)
3,O=C(NCCc1ccccc1)C1CCN(S(=O)(=O)c2ccc(Br)s2)CC1,11.9% (active)
4,CCCCC(=O)Nc1ccccc1N1CCN(c2ccc(F)cc2)CC1,5.13% (inactive)
5,O=C(Nc1nnc(SCc2c(Cl)cccc2Cl)s1)c1cccc([N+](=O)[O-])c1,8% (inactive)
6,Cc1ccc2c(c1)N(C(=O)CCC(=O)NCc1cccnc1)CCO2,-2.33% (inactive)
7,Clc1ccc(-c2nnc(SCc3nc4ccccc4s3)o2)cc1,31.5% (active)
8,CN(C)c1ccc(/C=N/NC(=O)c2ccc(Cn3cc(Br)cn3)o2)cc1,56.4% (active)
9,O=C(NCC(=O)N1CCN(c2ccccc2F)CC1)c1cccs1,23.4% (active)
10,COCCCNC(=O)CNC(=O)c1nn(-c2ccc(OC)cc2)c(=O)c2ccccc12,-1.37% (inactive)
11,O=C(Cc1ccc(-c2ccccc2)cc1)NC(c1ccccc1)c1ccccc1,1.24% (inactive)
12,CCOC(=O)C1=C(C(=O)OCC)C(C(=O)OCC)N(S(=O)(=O)C(F)(F)F)c2ccccc21 (stereo not drawn),2.14% (inactive)
13,Cc1cccc(-c2nc(Nc3ccc(O)cc3)c3ccccc3n2)c1,-0.236% (inactive)
14,COc1ccc(-c2c(C(C)=O)c(C)nc3sc4c(=O)n(-c5ccc(C)cc5)nnc4c23)cc1,-1.79% (inactive)
15,O=C(O)CCn1c(Cc2ccccc2)nc2ccccc21,-1.08% (inactive)
16,Cc1cccc(OCCNC(=S)NC(=O)c2cccnc2)c1,-2.88% (inactive)
17,CCS(=O)(=O)Nc1cccc(-c2cc(-c3ccccc3)c3cc(C)ccc3n2)c1,-0.522% (inactive)
18,CCOC(=O)NN1C(=O)c2ccccc2NC1c1cccc(O)c1 (stereo not drawn),7.43% (inactive)
19,CC(=O)N1CCN(c2ccccc2NC(=S)NC(=O)c2cc3ccccc3o2)CC1,-8.35% (inactive)
20,O=C1CCNCCN1[C@H](CO)Cc1ccccc1,-1.44% (inactive)
21,Cn1c(=NC(=O)c2cnccn2)sc2ccccc21,26% (active)
22,CN(C)C(=O)CCC(=O)N1CCCCC1C(=O)Nc1ccc(Oc2ccccc2F)cc1 (stereo not drawn),-1.6% (inactive)
23,COCCn1c(SCC(=O)Nc2cc(Cl)ccc2OC)nc2c(c1=O)SC(C)C2 (stereo not drawn),-1.62% (inactive)
24,COc1ccc(-c2nnc3ccc(SCc4ccccc4)nn23)cc1,-1.33% (inactive)

row,SMILES,max response
1,COC(=O)c1c(C)[nH]c(C)c1-c1ccc([N+](=O)[O-])cc1,-6.3% (inactive)
2,S=C(NCCCc1ccccc1)Nc1ccc(Br)cc1,9.21% (inactive)
3,CCC(=O)N1c2ccccc2NC2=C(C(=O)CCC2)C1c1ccco1 (stereo not drawn),-5.4% (inactive)
4,Cn1nnnc1SCC(=O)Nc1nc2ccccc2s1,28.7% (active)
5,COc1ccc(NC(=S)N2CCC(NC(=O)c3cccc(F)c3)CC2)cc1,-5.6% (inactive)
6,CC(C)CNc1ncnc2c1cnn2Cc1ccc(Cl)cc1,-1.18% (inactive)
7,O=C1c2cccc3cccc(c23)C(=O)N1c1cccc(O)c1,-2.33% (inactive)
8,CC(C)(C)c1ccc(Oc2ccc(N)cc2)cc1,-11.7% (inactive)
9,COc1ccc(C(=O)NC2=NCCS2)c(OC)c1,32.6% (active)
10,Cc1ccc(C(=O)c2ccc(N3CCN(C)CC3)c([N+](=O)[O-])c2)cc1,18.7% (active)
11,Cn1c(SCc2ccc(F)cc2)nnc1-c1ccncc1,10.5% (inactive)
12,CCN1C(=O)/C(=C2/Sc3ccccc3N2CCCS(=O)(=O)O)SC1=S,-1.1% (inactive) and 2.76% (inactive)
13,CC(=O)N1c2ccc(S(=O)(=O)N3CCC(C(=O)NC4CCCC(C)C4C)CC3)cc2CC1C (stereo not drawn),4.81% (inactive)
14,COc1cc(SC)ccc1C(=O)Nc1nc(C)cs1,-6.32% (inactive)
15,Cc1cc(C)cc(N(CC(=O)NC2CCCC2)C(=O)CCC(=O)Nc2nccs2)c1,-5.07% (inactive)
16,Cc1cc(SCc2c(F)cccc2Cl)nc(=O)[nH]1,6.03% (inactive)
17,CCN(CC)C(=O)Oc1ccc(OC(=O)N(CC)CC)cc1,19% (inactive)
18,Cc1cccc(C(=O)NNC(=O)CSc2nnc(C(C)C)n2C)c1,-5.35% (inactive)
19,O=C(CN1CCC(NC(=O)C2CC2)CC1)Nc1ccccc1[N+](=O)[O-],7% (inactive)
20,CSc1ccccc1NC(=O)c1cc(Cl)sc1Cl,2.39% (inactive)
21,O=C(CN(Cc1ccc(Br)cc1)S(=O)(=O)c1ccccc1)NCc1ccncc1,-2.43% (inactive)
22,CC(C)(C)NCCCOc1ccc(Cl)cc1C(C)(C)C,-3.93% (inactive)
23,CCn1c(CC(=O)Nc2ccccc2C)nnc1SCC(=O)NC1=NCCS1,7.82% (inactive)
24,Cc1cccc(C(=O)c2cccc(C)c2)c1,0.416% (inactive)

row,SMILES,max response
1,Cc1c(-c2nn(C)c(=O)c3ccccc23)oc2ccc(F)cc2c1=O,-8.42% (inactive)
2,CC(NC(=S)Nc1ccc(S(N)(=O)=O)cc1)c1ccc2c(c1)OCO2 (stereo not drawn),-3.68% (inactive)
3,CN1CCN(c2ccc(NC(=O)c3ccc4c(c3)[nH]c(=O)n4Cc3ccc(F)cc3)cc2)CC1,-2.44% (inactive)
4,Cc1cccc(NC(=S)NCc2ccc3[nH]c4c(c3c2)CCCC4)c1,9.68% (inactive)
5,CCc1ccc(C(CNc2nc(C(F)(F)F)nc3ccccc23)N(C)C)cc1 (stereo not drawn),-6.3% (inactive)
6,N=c1oc2ccccc2cc1C(=O)N/N=C/c1ccccc1,46.7% (active)
7,CC(C(=O)NC1CCCCC1)N1C(=O)c2cccc3cccc1c23 (stereo not drawn),11.1% (inactive)
8,O=C(NCc1ccccc1)[C@H]1C[C@@H]1[C@H](NP(=O)(c1ccccc1)c1ccccc1)c1ccccc1,4.56% (inactive)
9,CCc1ccc(CN(C)C(=O)CCc2nnc(-c3ccc(-c4ccccc4)cc3)o2)nc1,16.7% (active)
10,Cc1ccc(NS(=O)(=O)c2ccc(F)cc2)nc1,-3.76% (inactive)
11,Cc1ccc(S(=O)(=O)N(CC(=O)Nc2cccnc2)c2ccc(Br)cc2)cc1,18.2% (inactive)
12,NS(=O)(=O)c1ccc(NC(=S)NNC(=O)c2cccs2)cc1,29.3% (active)
13,CSc1nsc(SCC(=O)Nc2cc(C(=O)O)ccc2C)n1,1.8% (inactive)
14,Cc1ccccc1CSc1nnc(-c2cccnc2)n1N,16.2% (inactive)
15,CCOC(=O)C(C)n1cnc2sc(C)c(C)c2c1=O (stereo not drawn),-0.534% (inactive)
16,CC(C)OC(=O)C(C#N)c1nc2ccccc2nc1N1CCN(Cc2ccccc2)CC1 (stereo not drawn),-2.37% (inactive)
17,Cn1c(=NC(=O)CSCC(=O)N2CCOCC2)sc2ccccc21,11% (inactive)
18,Cc1nc2ccccc2c2oc(C(=O)NCC3CCCO3)cc12 (stereo not drawn),-1.07% (inactive)
19,COCc1ccc(C(=O)N2CCc3c([nH]c4ccccc34)C2c2ccccn2)s1 (stereo not drawn),-4.02% (inactive)
20,Cc1cc(Cl)c2oc(C(=O)N(C)C(C)c3ccccn3)c(C)c2c1 (stereo not drawn),28.7% (active)
21,COc1cccc2cc(C(=O)NCc3ccc(C)cc3)c(=N)oc12,3.84% (inactive)
22,Cc1ccc(C(CNC(=O)Nc2cccc(C)c2)N2CCN(C)CC2)cc1 (stereo not drawn),-4.7% (inactive)
23,COCCCNC(=O)[C@H]1N2C(=O)c3ccccc3C2SC1(C)C (stereo partly drawn),-1.51% (inactive)
24,Cc1cc(C)c(NC(=O)CS(=O)CC(=O)Nc2cccnc2)c(C)c1 (stereo not drawn),3.39% (inactive)

row,SMILES,max response
1,COc1ccc2nc(NC(=O)NC3CCCCC3)sc2c1,47.7% (active)
2,O=C1c2ccccc2C(=O)C1c1ccccc1,6.52% (active)
3,Cc1ccc(C)c(NC(=S)NCC(c2cccnc2)N2CCOCC2)c1 (stereo not drawn),-3.15% (inactive)
4,C#CC(CCN1CCCCC1)(OC)c1ccccc1 (stereo not drawn),-1.93% (inactive)
5,COC(=O)c1ccc2ccccc2c1OC1OC(CO)C(O)C(O)C1NC(C)=O (stereo not drawn),0.801% (inactive)
6,O=C(O)CCCn1cc(NC(=O)COc2cccc(Cl)c2)cn1,-1.65% (inactive)
7,CC(C)(C)OC(=O)NC(Cc1ccccc1)C(=O)NC(CSC1CCCCO1)C(=O)NN (stereo not drawn),-1.92% (inactive)
8,CC(=O)N1CCN(CC(=O)Nc2ccc(SC(F)F)cc2)CC1,-7.31% (inactive)
9,CCCC(=O)N1c2ccc(-c3csc(N)n3)cc2CC1C (stereo not drawn),82.4% (active)
10,Cc1cc(Br)ccc1NC(=O)c1sc2ncn(CC(=O)N3CCN(c4ccccn4)CC3)c(=O)c2c1C,-5.58% (inactive)
11,COc1ccc(N2C(=O)C(CC(=O)Nc3ccccc3)N(Cc3ccc(OC)c(OC)c3)C2=O)cc1 (stereo not drawn),14.6% (inactive)
12,COc1ccc(C(=O)c2c(C)c(CCC#N)n3ccccc23)c(OC)c1,-1.97% (inactive)
13,COc1ccc(Nc2ncnc3ccc(OC)cc23)cc1,4.47% (inactive)
14,CCOc1ccc(NC(=O)c2nc(SCC)ncc2Cl)cc1,-5.84% (inactive)
15,C=CCN(C(=O)c1cc(C)cc(C)c1)C1(C(=O)Nc2ccccc2)CCN(C(C)C)CC1,7.82% (inactive)
16,Cn1nnc2cc(C(=O)NCCC3=CCCCC3)ccc21,36.9% (active)
17,COCCn1c(=O)[nH]c(=O)c2cc(C(=O)c3cc(OC)ccc3O)cnc21,-3.24% (inactive)
18,C=CCN(C(=O)Nc1ccc2oc(C)nc2c1)c1ccccc1,44.6% (active)
19,Fc1ccc(CSc2nnc(-c3cc4c(s3)-c3ccccc3CC4)o2)cc1,1.49% (inactive)
20,COC(=O)C1(CCSC)NC(c2ccc(OC)cc2OC)C2C(=O)N(c3cccc(C(C)=O)c3)C(=O)C21 (stereo not drawn),-3.66% (inactive)
21,O=S(=O)(Nc1ccc2[nH]ncc2c1)c1ccccc1Cl,-3.76% (inactive)
